An excerpt weighted towards active compounds, which were near 0.44% of everything screened.
EPAC2 ag = EPAC2 (human) agonism; Potency, µM (series often up to 154 µM), most hits filed as activators; EPAC2 activation, biochemical qHTS; response scale: 100% = 6.5 mM cAMP response; AID 720711; 360,000 compounds, 0.079% hits; note: nearly all actives have a fitted effect of over 50% in size
Target sequence (Q8WZA2 whole entry, looked up): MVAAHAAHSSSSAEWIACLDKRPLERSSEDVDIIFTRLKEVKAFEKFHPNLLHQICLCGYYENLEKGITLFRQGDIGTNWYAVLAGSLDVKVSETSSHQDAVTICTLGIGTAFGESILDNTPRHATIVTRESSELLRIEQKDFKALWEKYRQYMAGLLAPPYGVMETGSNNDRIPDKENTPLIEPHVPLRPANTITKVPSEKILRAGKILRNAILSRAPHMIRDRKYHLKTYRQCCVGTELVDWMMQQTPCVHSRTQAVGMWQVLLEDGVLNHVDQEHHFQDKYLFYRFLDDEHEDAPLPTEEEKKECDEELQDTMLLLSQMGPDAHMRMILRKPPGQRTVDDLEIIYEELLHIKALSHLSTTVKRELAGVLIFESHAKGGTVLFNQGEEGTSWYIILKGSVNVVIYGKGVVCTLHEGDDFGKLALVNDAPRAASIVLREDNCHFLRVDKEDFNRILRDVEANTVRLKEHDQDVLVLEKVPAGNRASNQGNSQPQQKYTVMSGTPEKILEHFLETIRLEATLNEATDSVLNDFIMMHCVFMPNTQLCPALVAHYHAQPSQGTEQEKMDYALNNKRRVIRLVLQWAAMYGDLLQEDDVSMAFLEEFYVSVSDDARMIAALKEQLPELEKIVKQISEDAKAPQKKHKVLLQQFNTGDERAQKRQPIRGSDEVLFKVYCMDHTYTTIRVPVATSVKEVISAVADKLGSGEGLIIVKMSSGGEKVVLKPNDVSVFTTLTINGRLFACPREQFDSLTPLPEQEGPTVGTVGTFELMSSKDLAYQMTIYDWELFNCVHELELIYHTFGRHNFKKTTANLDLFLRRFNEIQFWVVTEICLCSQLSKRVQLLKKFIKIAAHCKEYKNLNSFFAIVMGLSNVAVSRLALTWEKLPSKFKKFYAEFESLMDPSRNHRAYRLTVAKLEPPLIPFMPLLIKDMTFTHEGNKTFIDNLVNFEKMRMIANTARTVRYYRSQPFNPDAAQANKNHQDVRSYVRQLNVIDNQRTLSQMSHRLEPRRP
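Compounds were added across a concentration range to EPAC2 (100 nM), RAP1B-BODIPY-GDP (250 nM) and GDP (50 uM). After 5 min at room temperature, fluorescence was recorded at 5-min intervals for 30 min.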
EPAC1 antagonist = blocks human EPAC1 exchange factor; O95398; EPAC1 GEF assay, Rap1b-BODIPY-GDP exchange fluorescence; Potency, µM (highest dose often 115 µM), hits mostly inhibitors; 360,000 compounds, 0.14% hits; AID 720709; note: nearly all actives have a fitted effect of over 50% in size
EPAC2 antag = EPAC2 (human) antagonism; Q8WZA2; EPAC2 GEF exchange of Rap1B-BODIPY-GDP, fluorescence; Potency, µM (top dose mostly 114 µM), usual class: inhibitors; 360,000 compounds, 0.18% hits; AID 720708; note: nearly all actives have a fitted effect of over 45% in size
EPAC1 agonist = activates human EPAC1 exchange factor; O95398; EPAC1 agonist qHTS, biochemical assay; response scale: 100% = response to 6.5 mM cAMP; Potency, µM (series often up to 154 µM), most hits filed as activators; 360,000 compounds, 0.073% hits; note: nearly all actives have a fitted effect of over 60% in size
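Multi-concentration qHTS readout: loss of Rap1B-bound BODIPY-GDP fluorescence driven by 100 nM EPAC1 with excess GDP (50 uM), monitored kinetically at room temperature; agonist response expressed relative to 6.5 mM cAMP.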
USP1-UAF1 inh = blocks the human USP1/UAF1 deubiquitinase complex. O94782. recombinant USP1/UAF1, Ub-Rhodamine cleavage fluorescence. Potency, µM (series often up to 57.1 µM), hits mostly inhibitors. 390,000 compounds, 0.23% hits; note: nearly all actives have a fitted effect of over 60% in size
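1 nM enzyme complex + cpd, 15 min RT; start with Ub-Rho 150nM final; kinetic fluorescence ex 480/em 540, 6 reads q60 s. Buffer 50mM HEPES pH 7.8, 0.5mM EDTA, 0.1 mg/ml BSA, 1mM TCEP, 0.01% Tween-20.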
Numbers stand for hits; i = inactive; ? = inconclusive; nt = no result given. Calls come from the whole dose curve; as a rule, active = well fitted curve in the direction sought with a large enough effect; inconclusive = small, poorly fitted or top-dose-only effect, or another doubt; inactive = no such curve, though single readings can be large; an effect the other way counts as inactive or inconclusive.

SMILES | EPAC2 ag | EPAC1 antagonist | EPAC2 antag | EPAC1 agonist | USP1-UAF1 inh
COCCCNC(=O)c1ccc2c3c(onc13)-c1ccccc1C2=O | 100µM | ? | i | 79.4µM | 20µM
C[C@@H](NC(=O)C1(c2ccccc2)CCN(C(=O)OC(C)(C)C)CC1)C(=O)N[C@@H](C(=O)O)c1ccccc1 | i | 56.2µM | ? | i | i
COc1ccc(CC(=O)Nc2nc(-c3cccnc3)cs2)cc1 | i | 13µM | i | i | i
COc1ccc(-n2c(O)c(/C=N/NS(=O)(=O)c3ccc(C)c([N+](=O)[O-])c3)c3ccccc3c2=O)cc1OC | i | i | i | i | 25.1µM
CCOC(=O)c1c(C)[nH]c(CCC(=O)Nc2cc(Cl)ccc2OC)c1C | nt | nt | nt | nt | i
Cc1ccc(Nc2c(-c3ccccn3)nc3cccc(C)n23)cc1 | i | i | 31.6µM | i | i
CCOc1cccc(C(=O)Nc2ccc3oc(Cc4ccc(Cl)cc4)nc3c2)c1 | 7.9µM | i | i | i | i
COc1ccc(S(=O)(=O)N2CCOC23CCN(S(=O)(=O)c2cccs2)CC3)cc1 | i | i | i | 56µM | i
CCOc1ccc2oc(=O)cc(CN3CCN(c4ccc(Cl)cc4)CC3)c2c1 | nt | nt | nt | nt | i
COc1ccc(/C(O)=C/C(=O)C(=O)NNC(=O)c2ccccc2)cc1 | i | i | i | i | i
N#Cc1c(Nc2ccccc2)sc(C(=O)c2ccccc2)c1N | i | i | 35.5µM | i | i
Cc1ccc(S(=O)(=O)/N=C2\C=C(NS(=O)(=O)c3ccccc3)C(=O)c3ccccc32)c(C)c1 | i | i | ? | i | i
N#C/C(=C\c1cc(Br)c(O)c(Br)c1)c1nc2ccccc2c(=O)[nH]1 | nt | nt | nt | nt | 28µM
COc1ccc(/C=N/NC(=O)c2cc(O)c(O)c(O)c2)cc1Cn1cc([N+](=O)[O-])cn1 | i | 32µM | i | i | i
COC(=O)CCC(=O)OC1(C)C(=O)C2=CN(Cc3ccccc3)C(c3ccc(OC)cc3)=CC2=C(Br)C1=O (configuration not stated) | i | i | i | i | ?
O=C(Nc1ccc(F)cc1)C1CCN(c2nc3ccccc3nc2C(F)(F)F)CC1 | nt | nt | nt | nt | i
O=C(NNc1cc(N2CCOCC2)nc(N2CCOCC2)n1)c1ccc([N+](=O)[O-])cc1 | i | ? | ? | i | 32µM
Cc1ccc(S(=O)(=O)/N=C2\C=C(Nc3ccc(O)cc3)C(=O)c3ccccc32)cc1 | i | ? | i | i | 11.2µM
O=c1c2ccccc2sn1-c1ccc(Cl)cc1Cl | i | i | 11µM | i | i
CNC(=O)C1CCC(Cn2c(=O)c3sccc3n(CC(=O)Nc3ccc(C)cc3C)c2=O)CC1 (configuration not stated) | nt | nt | nt | nt | i
N=C(N)c1ccc(N=Nc2c(O)ccc3c2[nH]c2ccccc23)cc1 | ? | 39.8µM | 50.1µM | ? | ?
O=C(Cn1cc2c(n1)CCCC2)Nc1cc(C(F)(F)F)ccc1Cl | nt | nt | nt | nt | i
Cc1cc(C)c2nc(C(F)(F)F)nc(N3CC(C)OC(C)C3)c2c1 (configuration not stated) | i | i | 10µM | i | i
C=C1c2ccccc2O[C@H](C(=O)OCC)[C@@H]1C1CCCCC1 | i | i | ? | i | ?
COc1cc(CNC(=O)C2CCCCN2S(=O)(=O)c2ccc(F)cc2)cc(OC)c1OC (configuration not stated) | nt | nt | nt | nt | i
SMILES | EPAC2 ag | EPAC1 antagonist | EPAC2 antag | EPAC1 agonist | USP1-UAF1 inh
O=C(CSc1ccnc(=O)[nH]1)NCc1ccc(F)cc1 | nt | nt | nt | nt | i
Cc1ccc(C(=O)NN2C(=O)/C(=C/c3cn(C)c4ccccc34)SC2=S)cc1 | i | i | i | 100µM | i
Cc1ccc(C(=O)N2CCN(c3ccccc3)CC2)cc1S(=O)(=O)N1CCOCC1 | i | 56µM | i | i | i
Cc1cc(C)n2c(NC3CCCC3)c(-c3ccc(F)cc3)nc2n1 | i | ? | i | i | nt
CC1=C(C(=O)OCc2ccc3c(c2)OCO3)C(c2ccccc2)NC(=O)N1 (configuration not stated) | 100µM | i | i | i | i
COc1ccc(CNC(=O)Nc2nc(C(N)Cc3ccc(Cl)cc3)cs2)cc1 (configuration not stated) | i | i | i | i | nt
C#CCOCCOCCOCCNc1nc(N2CCN(C(=O)CCCCCCCCCCNC(=O)Cn3cc(CCCCCN)nn3)CC2)nc(N2CCN(C(=O)CCCCCCCCCCNC(=O)[C@@H]([C@H](C)O)n3cc(C)nn3)CC2)n1 | i | i | i | i | i
COc1ccc(C(=O)c2ccccc2)c2c(O)ccc(C(=O)c3ccccc3)c12 | 6.3µM | i | i | i | i
O=C(O)C(c1ccccc1)N1C(=O)/C(=C\c2ccc(-c3ccc(Br)cc3)o2)SC1=S (configuration not stated) | i | i | i | i | i
Cc1ccc(N2CC(NC(=O)CCc3ccccc3)CC2=O)cc1 (configuration not stated) | nt | nt | nt | nt | i
Nc1ccc(N)c(C(=O)O)c1 | i | ? | i | i | 20µM
O=C(Cn1cnc2scc(-c3cccc([N+](=O)[O-])c3)c2c1=O)NCc1ccco1 | i | 56µM | i | i | i
Cc1[nH][nH]c(=O)c1C(c1c(C)[nH][nH]c1=O)c1cn(Cc2ccccc2Cl)c2ccccc12 | i | ? | i | i | 28µM
COc1cccc(CC(=O)Nc2nc(-c3cccnc3)cs2)c1 | i | i | i | i | i
Cc1oc2c(c1C(=O)c1ccccc1)C(=O)C(=O)c1ccccc1-2 | i | ? | ? | i | 13µM
CCN(CC)c1ccc2c(c1)oc(=O)c1c(Cl)cc(=O)oc12 | 89µM | i | i | i | i
O=S(=O)(O)c1cc(O)ccc1O | i | i | i | i | i
COC(=O)CCC(=O)OC1(C)C(=O)C2=CN(Cc3ccc(OC)cc3)C(c3ccc(OC)cc3)=CC2=C(Br)C1=O (configuration not stated) | i | i | i | i | i
COC(=O)CCC(=O)OC1(C)C(=O)C2=CN(C3CC3)C(c3ccc(OC)cc3)=CC2=C(Br)C1=O (configuration not stated) | i | i | ? | i | 22µM
Cc1nc(N2C(=O)C(=O)/C(=C(/O)c3ccccc3)C2c2ccco2)sc1C (configuration not stated) | 4µM | i | i | i | i
C/C(=N\NS(=O)(=O)c1ccccc1)c1cc(Cl)cc(Cl)c1O | i | 18µM | ? | i | i
Cc1cccc(Cn2c(=O)n(CCCC(=O)NCc3ccccc3Cl)c(=O)c3ccccc32)c1 | nt | nt | nt | nt | i
CCc1ccc(S(=O)(=O)/N=C2\C=C(Nc3ccc(C(=O)O)cc3)C(=O)c3ccccc32)cc1 | i | i | i | i | 17.8µM
O=C(Nc1ccc(-c2nc3ccc(NC(=O)c4cccs4)cc3[nH]2)cc1)c1cccs1 | ? | ? | 50.1µM | i | ?
COc1ccc(/C(O)=C/C(=O)C(=O)NNC(=O)C(O)(c2ccccc2)c2ccccc2)cc1 | i | 39.8µM | i | i | i
Cc1ccc2nc(SCC(=O)N3N=C(c4cccs4)CC3c3ccc(F)cc3)nc(=O)n2c1 (configuration not stated) | i | i | i | i | i
COc1cc(/C=C2/C(=O)c3cccc([N+](=O)[O-])c3C2=O)c(Br)cc1O | i | 40µM | i | i | ?
N#C/C(=C/c1ccc(O)c(O)c1)c1nc2ccccc2[nH]1 | i | 89µM | ? | i | i
C=CCN1C=CC(=C/C=C(/C#N)C(=O)OCC)C=C1 | i | i | i | i | 28µM
Cc1ccc(OCC(=O)N(Cc2ccco2)Cc2ccc(C)o2)cc1 | nt | nt | nt | nt | i

Assay outcomes deposited in PubChem by National Center for Advancing Translational Sciences (NCATS).
